Data: PubChem BioAssay (NCI)
Several values for one entry are separate records, joined by “and”; a condition that tells them apart may be missing. Equal values may be shown once. About 83,000 compounds went through this panel and 20% of them were active in at least one assay; those are over-represented in the sample as a whole.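 The test compound was applied at a single concentration to cells in 96-well plates for 48 hours, and percent growth was recorded.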 Activity calls are given as the source filed them. Rule for the calls: active = growth percent below 10; inactive = the rest.

Legend:
Assay in all cases: NCI-60 one-dose screen, 48 h (100 = growth as untreated, 0 = no growth, -100 = all killed)
SK-MEL-2 melanoma = conditions: 10 µM
EKVX NSCLC = conditions: 10 µM
SN12C renal = conditions: 10 µM
UO-31 renal = conditions: 10 µM
TK-10 renal = tested on: TK-10 renal
ACHN renal = conditions: 10 µM
CAKI-1 renal = conditions: 10 µM
CCRF-CEM leukemia = conditions: 10 µM
MOLT-4 leukemia = conditions: 10 µM
A498 renal = conditions: 10 µM

SMILES | growth (SK-MEL-2 melanoma) | growth (EKVX NSCLC) | growth (SN12C renal) | growth (UO-31 renal) | growth (TK-10 renal; 10 µM) | growth (ACHN renal) | growth (CAKI-1 renal) | growth (CCRF-CEM leukemia) | growth (MOLT-4 leukemia) | growth (A498 renal) | growth (TK-10 renal; 100 µM)
CO[C@H](C(=O)[C@@H](O)[C@@H](C)O)[C@@H]1Cc2cc3cc(OC4CC(OC5CC(O)C(O)C(C)O5)C(O)C(C)O4)c(C)c(O)c3c(O)c2C(=O)[C@H]1OC1CC(OC2CC(OC3CC(C)(O)C(O)C(C)O3)C(O)C(C)O2)C(O)C(C)O1 (stereo partly drawn) | -43.9% (active) | 16.8% (inactive) | 24.8% (inactive) | -4.43% (active) | 9.9% (active) | 3.72% (active) | 17.2% (inactive) | 3.86% (active) | 6.22% (active) | – | –
CC(C)(C)CC(C)(C)c1ccc(OCCO)cc1 | – | 122% (inactive) | 103% (inactive) | 88.2% (inactive) | 78.2% (inactive) | 117% (inactive) | 115% (inactive) | 106% (inactive) | 85.4% (inactive) | 115% (inactive) | –
O=C(/C=C/c1ccccn1)c1ccccc1 | 79.3% (inactive) | 93.8% (inactive) | 61.2% (inactive) | 56.5% (inactive) | 19.5% (inactive) | -27.1% (active) | – | -12.6% (active) | 3.13% (active) | 78.9% (inactive) | –
CS(=O)(=O)OC1CC(n2ccc(=O)[nH]c2=O)OC1COC(c1ccccc1)(c1ccccc1)c1ccccc1 (stereo not drawn) | – | – | 103% (inactive) | 81.5% (inactive) | 105% (inactive) | 103% (inactive) | 103% (inactive) | – | – | 107% (inactive) | –
CCCCCCCCCCCCCCCCCCOCC(COP(=O)([O-])OCC[N+](C)(C)C)OC (stereo not drawn) | 101% (inactive) | 119% (inactive) | 89.7% (inactive) | 94.9% (inactive) | 64% (inactive) | 93.7% (inactive) | 69% (inactive) | 63.9% (inactive) | 89.4% (inactive) | – | –
Cc1cc(NS(=O)(=O)c2ccc(N=Nc3cc(N=Nc4ccc(S(=O)(=O)Nc5cc(C)nc(C)n5)cc4)c4c(NC(=O)C(Cl)Cl)cccc4c3OC(=O)C(Cl)Cl)cc2)nc(C)n1 (tested in a mixture with another compound) | – | – | 100% (inactive) and 101% (inactive) | 68.9% (inactive) and 72.2% (inactive) | 148% (inactive) and 150% (inactive) | 89.5% (inactive) and 94.4% (inactive) | 96.7% (inactive) and 88.6% (inactive) | 95.3% (inactive) and 99.6% (inactive) | 102% (inactive) and 105% (inactive) | 116% (inactive) and 101% (inactive) | –
CC[N+](CC)=c1ccc2nc3c(cc(N)c4ccccc43)oc-2c1 | -75.1% (active) | -66.6% (active) | -40.8% (active) | -56.7% (active) | -74.2% (active) | -77.6% (active) | -79% (active) | 19.8% (inactive) | -44.4% (active) | -76.4% (active) | –
CC(C)C1=C(O)C2=C(C(=O)C1=O)C1(C)CCCC(C)(C)C1CC2O (stereo not drawn) | – | – | – | – | – | – | – | – | – | – | 18.6% (inactive) and -89% (active)
CCN(CC)c1ccc(NC(C(=O)c2ccccc2)c2ccccc2)cc1 (stereo not drawn) | 78.4% (inactive) | – | 1.65% (active) | -24.8% (active) | 41% (inactive) | -34.6% (active) | 17.8% (inactive) | 10.3% (inactive) | 12.8% (inactive) | – | –
O=C1C=CC(=CC=C2C=CN(CCCCCCCCCCCO)C=C2)C=C1 | 33.5% (inactive) | 26.3% (inactive) | 10.4% (inactive) | – | 58.8% (inactive) | 90.9% (inactive) | 90.4% (inactive) | 29.5% (inactive) | 41.9% (inactive) | 95.1% (inactive) | –
COc1ccc(CC(=O)c2ccc(O)cc2O)cc1 | – | 104% (inactive) | 123% (inactive) | 98.5% (inactive) | 122% (inactive) | 118% (inactive) | – | 104% (inactive) | – | 128% (inactive) | –
NC(=O)SCC(=O)NNc1ccccc1 | 87.5% (inactive) | 99.4% (inactive) | 94.9% (inactive) | 78.9% (inactive) | 95.5% (inactive) | 81.1% (inactive) | 92.8% (inactive) | 90.4% (inactive) | 111% (inactive) | 93.7% (inactive) | –
OC(CN1CCCC2CCCCC21)c1cc2ccccc2c2ccccc12 (stereo not drawn) | 42.8% (inactive) | 42.3% (inactive) | 49.7% (inactive) | 35.6% (inactive) | 52.6% (inactive) | 29.1% (inactive) | 41.2% (inactive) | 68.2% (inactive) | -1.89% (active) | 58.8% (inactive) | –
Clc1ccc(/C=C/c2ccccn2)c(Cl)c1 | 107% (inactive) | 58.9% (inactive) | 94.4% (inactive) | 59.6% (inactive) | 98% (inactive) | 104% (inactive) | 72.7% (inactive) | – | 79.5% (inactive) | – | –
